According to PubChem BioAssay AID977606 (Broad Institute, 2014):
In all, about 1,500 compounds went through this assay and about 430 (29%) were called active. How the calls were made is not given here. Not all results are given here. Entries with a potency or affinity are not part of this list.

Test: glucose-independent GLuc insulin release activation – cell-based, INS-1E, Gaussia luciferase, luminescence, cherry-pick, counter-screen for glucose-dependent insulin secretion activators, dose response (AID 977606)
Conditions: INS-1E Gaussia luciferase insulin secretion, no glucose, 100% = twice neutral-control luminescence; series mostly up to 35 µM

Compound | outcome
C=CCOc1cccc(C(=O)N2CCC(CCC(=O)NC3CC3)CC2)c1 | inactive
COc1ccc(CCNc2ccncn2)cc1OC | inactive
Cc1cc2cc(C#N)c(N3CCOCC3)nc2cc1Cl | inactive
CCN1CCN(CCCNC(=O)c2ccc3c(c2)N(Cc2ccccc2)CCS3)CC1 | inactive
Nc1[nH]c(C(=O)c2ccccc2)c(-c2c(F)cccc2F)c1C(=O)c1ccc(Cl)c(Cl)c1 | inactive
Cc1cn(CC(C)C)c(=O)n(-c2ccccc2)c1=O | inactive
COc1cc2c(cc1OC)CN(C(=O)Cc1ccccc1)CC2 | inactive
COc1ccc(CC(=O)OCC(=O)N2CCc3ccccc32)cc1OC | inactive
CC/C(O)=C1\C(=O)CC(C)(C)CC1=Nc1ccccc1C | inactive
CC(C)(C)c1ccc(C#C[C@@H]2C=C[C@H]3OC(=O)CC/C=C/CCC(=O)OC[C@H]3O2)cc1 | inactive
CC1CCc2nc(N)c(C#N)c(-c3ccncc3)c2C1 (configuration not stated) | inactive
Cc1c(C=O)c2ccccn2c1C(=O)c1ccc(F)cc1 | inactive
COc1ccccc1Nc1c2c(nc3ccc(N)cc13)CCCC2 | inactive
CN(C)c1ccc(CC(=O)N2CCCCC2c2cc(C(=O)Nc3ccccc3Cl)no2)cc1 (configuration not stated) | inactive
O=C(O)CNS(=O)(=O)c1ccc2c(c1)Cc1cc(S(=O)(=O)NCC(=O)O)ccc1-2 | inactive
CCc1cc2c(COC(=O)c3cccc(S(C)(=O)=O)c3)cc(=O)oc2cc1O | inactive
CCN(CC)C(=O)Cn1cc(C(=O)C(=O)N2CCN(Cc3ccccc3)CC2)c2ccccc21 | inactive
Cc1ccc(-c2nc3c(=O)n(C)c4ccccc4c3o2)cc1 | inactive
O=C(CC(c1ccccc1)c1ccco1)N1CCOCC1 (configuration not stated) | inactive
CC(C)CCC(O)(CCC(C)C)C(=O)NN1CCCCC1 | inactive
COc1ccc(C2=NN(c3ccc(C(=O)O)cc3)C(c3ccc(OC)c(OC)c3)C2)cc1 (configuration not stated) | inactive
CCOc1cc(C2C3=C(CC(C)(C)CC3=O)Nc3n[nH]c(C)c32)ccc1O (configuration not stated) | inactive
CC(C)CCN1C(=O)CSCC1(C)C(=O)NC(C)C (configuration not stated) | inactive

Compound | outcome
CCCc1nnc2c(N(C)S(=O)(=O)c3ccc(C)cc3)nc3ccccc3n12 | inactive
Cc1cc(=O)[nH]c2c1c(C)nn2C1CCCC1 | inactive
N#Cc1sc2nc(C3CC3)cc(-c3ccccc3)c2c1N | inactive
COc1cc2c(cc1OC)C1=C(C#N)CCC(=NC(=O)c3ccco3)N1CC2 | inactive
O=C(CN1C(=O)CCC1=O)Nc1cccc2c1C(=O)NC2=O | inactive
Cc1cc(-c2ccc(Br)cc2)n2nc(C)cc2n1 | inactive
CSc1ncccc1C(=O)NCCc1ccccc1F | inactive
CCSc1nnc2ccc(-c3ccc(C)cc3)nn12 | inactive
CSc1ccc2nnc(-c3cccc(F)c3)n2n1 | inactive
O=C(CCCC(=O)c1ccccc1)NCc1ccccc1 | inactive
CCCn1c(=O)c(C(=O)NCc2ccccc2)c(O)c2ccccc21 | inactive
O=C(CCc1nc2ccccc2c(=O)[nH]1)NNC(=O)c1cccc(Cl)c1 | inactive
CCOc1ccc(CCNC(=O)COC(=O)c2nccnc2N)cc1OCC | inactive
COc1ccccc1C(C)NS(=O)(=O)c1ccc(Cl)nc1 (configuration not stated) | inactive
COc1cc2c(cc1OC)CN(C(=O)CNS(=O)(=O)c1ccc(C)c(C)c1)CC2 | inactive
CN(C)CCCN(C(=O)CCOc1ccccc1)c1nc2ccc(F)cc2s1 | inactive
COc1ccc(S(=O)(=O)N2CCC(C(=O)NCc3ccccn3)CC2)cc1OC | inactive
Cc1ccc(-c2[nH]nc3c2C(c2cccnc2)C(C#N)=C(N)O3)cc1 (configuration not stated) | inactive
CC(=O)c1c(O)c2cccc3c2n(c1=O)CCC3 | inactive
Cc1cccnc1NC(=O)c1ccc(S(=O)(=O)N2CCCCC2)cc1 | inactive
O=C(NCCC1CCCCN1S(=O)(=O)c1ccc(F)cc1)C(=O)NCc1cccnc1 (configuration not stated) | inactive
CCOc1ccc(NC(=O)[C@@H](NC(=O)OCc2ccccc2)[C@@H](C)CC)cc1 | inactive
CCOc1cc(OCC)cc(C(=O)Nc2cccnc2)c1 | inactive

Compound | outcome
Cc1ccc2c(=O)cc(C(=O)NC3CCS(=O)(=O)C3)oc2c1C (configuration not stated) | inactive
CCOC(=O)N1CCN(C(=O)COc2ccccc2OC)CC1 | inactive
CN1CCCCCC1C(=O)N1CCC(N2CCC(C(=O)N3CCOCC3)CC2)CC1 (configuration not stated) | inactive
C/C(=N/NC(=O)c1ccc(Br)o1)c1ccncc1 | inactive
Cc1ccc(C(=O)Nc2cccc(C(=O)N/N=C/c3ccc(F)cc3)c2)cc1 | inactive
C/C(=N/NC(=O)c1ccc(Br)s1)c1ccncc1 | inactive
O=C(Nc1ncn[nH]1)c1ccc(Cl)c(Cl)c1 | inactive
COc1ccc(CC(=O)N2CCc3cc(OC)c(OC)cc3C2)cc1 | inactive
COc1cccc(-n2c(=O)c3ccccc3n(CC(=O)NCC3CCCO3)c2=O)c1 (configuration not stated) | inactive
O=S(=O)(c1ccc(-c2csc(Nc3ccc(Br)cc3)n2)cc1)N1CCCC1 | inactive
O=c1[nH]nc(-c2ccc(F)cc2)cc1Cc1cccs1 | inactive
CCOCC(=O)Nc1c(C(=O)OCC)oc2ccccc12 | inactive
CCCCNC(=O)c1ccccc1NC(=O)C1=C(C)OCCS1 | inactive
CCCCNC(=O)C1(C)CCN1C(=O)Cc1cccc2ccccc12 (configuration not stated) | inactive
COc1ccc(CNC(=O)CN2C(=O)NC3(CCCCCC3)C2=O)cc1 | inactive
CCOC(=O)C1=C(COC(=O)c2cccs2)NC(=O)NC1C (configuration not stated) | inactive
CCOc1ccc(CCNC(=O)COC(=O)c2cccc(N(C)C)c2)cc1OCC | inactive
O=S(=O)(NCc1ccccc1)c1ccc(-n2cccn2)cc1 | inactive
CCCCc1nc(N)c(C#N)c(-c2ccco2)c1CCC | inactive
CC(C)n1cc(/C(N)=N/O)c(=O)n(Cc2ccccc2)c1=O | inactive
CCCc1nc(N)sc1C(=O)OCC | inactive
Cc1nc2ccccc2c2nc(NC(=O)C(F)(F)F)nn12 | inactive
COC(=O)C[C@@H]1C=C[C@H](NC(=O)Cc2ccccn2)[C@@H](CO)O1 | inactive

Compound | outcome
CCCc1cc(=O)oc2cc(C)cc(OCC(=O)Nc3ccc(S(N)(=O)=O)cc3)c12 | inactive
CCCOC(=O)Nc1ccc(S(=O)(=O)Nc2ncccn2)cc1 | inactive
Cn1cc(Br)c(C(=O)NNC(=O)c2ccccc2)n1 | inactive
Cc1[nH]n(-c2ccc(Br)cc2)c(=O)c1/C=N/NC(=O)c1ccccc1 | inactive
O=S(=O)(c1ccc(NCCCO)nc1)N1CCOCC1 | inactive
CCOc1ncccc1C(=O)OCC(=O)NCCc1ccc(S(N)(=O)=O)cc1 | inactive
CCOC(=O)c1cn(-c2ccccc2)nc1-c1ccncc1 | inactive
COCCNc1nc(NCCCN(C)C)c2sccc2n1 | inactive
CCCc1nnc2n1N=C(c1ccc(OC)c(OC)c1)CS2 | inactive
O=S(=O)(c1cccs1)N1CN(C2CCCCC2)c2nc3ccccc3nc21 | inactive
Cc1nc(N)c(C#N)c(-c2cccnc2)c1-c1ccccc1 | inactive
C=CCN1C(=O)c2n[nH]c(COC)c2C1c1ccc(F)cc1 (configuration not stated) | inactive
O=C1NC(c2ccccc2)c2c(-c3ccccc3)n[nH]c21 (configuration not stated) | inactive
CNC(=O)C(=O)NCC1OCCCN1S(=O)(=O)c1ccc(F)cc1C (configuration not stated) | inactive
COc1ccc(-c2ocnc2C(=O)Nc2ccc(N3CCOCC3)cc2N2CCOCC2)cc1OC | inactive
O=C(Cc1ccsc1)NNC(=O)c1ccccc1Cl | inactive
C/C=C1\COC(C(=O)NCc2ccccc2)(C(F)(F)F)C=C1C=C(C)C (configuration not stated) | inactive
CCC(CC)NC(=O)CN1CCN(S(=O)(=O)c2cccs2)CC1 | inactive
COc1ccc(CCNC(=O)CCCc2nnc3n(C)c(=O)c4sccc4n23)cc1OC | inactive
Cc1cc(Oc2cccnc2)ccc1NC(=O)Cc1cn(C)c2ccccc12 | inactive
Cc1ccc2c(c1)N(C(C)C(=O)NCc1cccs1)C(=O)CO2 (configuration not stated) | inactive
CCCn1c(C)cc(C)c(C#N)c1=O | inactive
COCC(=O)N(C)C[C@H]1Oc2cc(Br)ccc2S(=O)(=O)N([C@H](C)CO)C[C@H]1C | inactive

Compound | outcome
COc1ccccc1-c1cnc2c(c1)C(=O)N([C@H](C)CO)C[C@@H](C)[C@@H](CN(C)C(C)=O)O2 | inactive
C[C@H](CO)N1C[C@H](C)[C@@H](CN(C)C(=O)CC2CC2)Oc2cc(C#CC(C)(C)O)ccc2S1(=O)=O | inactive
C[C@H]1CN([C@@H](C)CO)C(=O)c2cc(C#CCc3ccccc3)cnc2O[C@@H]1CN(C)C(=O)C1CC1 | inactive
Cc1c(P(=S)(c2ccccc2)c2ccccc2)[n+]2ccccc2n1C/C=C/c1ccccc1 | inactive
COc1cc2c(cc1OC)-c1cc(Nc3ccccc3Br)nc(=O)n1CC2 | inactive
CCNc1nc(C)nc2c1oc1ccccc12 | inactive
O=C(COC(=O)c1ncc(Cl)c(Cl)c1Cl)NC1CCS(=O)(=O)C1 (configuration not stated) | inactive
Fc1ccccc1-c1nnc2ccc3ccccc3n12 | inactive
O=c1c2ccccc2nnn1Cc1ccccc1 | inactive
CCc1nc2n[nH]c(N)c2c2c1CCCC2 | inactive
COCCNc1nc(NCCCN2CCCC2=O)c2sccc2n1 | inactive
CCCCOc1ccc(C2=NNC(=O)CC2)cc1 | inactive
CCc1cc2c(COC(=O)c3cccc(NS(C)(=O)=O)c3)cc(=O)oc2cc1O | inactive
COCCNc1nc(Oc2ccc(C(N)=O)cc2)c2sccc2n1 | inactive
CC(C)Cc1nc2n[nH]c(N)c2c2c1COC(C)(C)C2 | inactive
Cc1cc(C)c2oc(C(=O)Nc3ccc(S(=O)(=O)Nc4nccc(C)n4)cc3)cc(=O)c2c1 | inactive
O=C(N/N=C/c1ccc2c(c1)OCO2)c1ccc(Cl)cc1Cl | inactive
C=CCNC(=O)c1cc(-c2ccc3c(c2)OCO3)on1 | inactive
COc1ccc(C2CC(=O)Nc3sc(=N)c4c(N)c(C#N)c(N)nc4c32)cc1OC (configuration not stated) | inactive
Cc1ccsc1/C=N/n1c(-c2ccncc2)n[nH]c1=S | inactive
